In the library only some 7.4% were active in any assay of this set; here they are far more common.
SMN2 splice up – enhancers of SMN2 splice variant expression | AID 1458 | HEK293 SMN2-luciferase splicing reporter, luminescence, 30-36 h | 210,000 tested, 2.8% active | Potency, µM (titrated, usually from 46.1 µM), for the others: top-dose activity change, positive = activation, actives largely listed as activators; further: % of control where 0% means no effect; nearly all actives have a fitted effect of over 55% in size
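HEK293 cells carry an SMN2 minigene-luciferase reporter in which exon 7 inclusion puts luciferase in frame. Cells were seeded at 2000 cells/well, attached for 10-12 hours, then exposed to compounds for 30-36 hours at 37C before ONE-Glo luminescence.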
NPC1 promoter act – activates the NPC1 promoter | Huh7 NPC1 promoter luciferase reporter, 24 h | Potency, µM (titrated, usually from 9.22 µM), for the others: top-dose activation, actives largely listed as activators | 320,000 tested, 2.4% active | AID 485313; further: % of control where 0% means no effect; nearly all actives have a fitted effect of over 60% in size
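Stable NPC1-promoter luciferase Huh7 line; cpd (DMSO) 24 h, 37 °C, 5% CO2; Amplite luciferase reagent 10 min RT; luminescence readout. qHTS format.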
Rab9 prom act – Rab9 promoter activation; Huh7 Rab9 promoter-luciferase reporter, luminescence, 24 h; Potency, µM (top dose mostly 9.22 µM), without a hit: at the highest dose activation, negative = inhibition, most hits filed as activators; 320,000 tested, 2.8% active; AID 485297; further: % of control where 0% means no effect; nearly all actives have a fitted effect of over 60% in size
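Huh7 cells stably carrying a Rab9 promoter-luciferase reporter, 1500 cells per well in OP-MEM I with 10% FBS, treated with compound 24 hours at 37C. Luciferase activity read by luminescence after 10 minutes with Amplite reagent.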
ELG1 genotox – inducers of genotoxicity in HEK293T ELG1-luciferase cells; HEK293T ELG1-luciferase reporter, luminescence, 16 h; Potency, µM (doses to about 46 µM), inactives show top-dose activity change, positive = activation, usual class: activators; 330,000 tested, 1.3% active; further: % of control where 0% means no effect; nearly all actives have a fitted effect of over 60% in size
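16 hr compound incubation (37 °C, 5% CO2) of HEK293T cells carrying luciferase-tagged ELG1; luciferase then measured by ONE-Glo luminescence after 30 min at RT.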
FLuc counter – counter-screen for miR-21 project: firefly luciferase inhibitors or activators. P08659. purified FLuc, Km substrates, luminescence inhibition. Potency, µM (highest dose often 57.5 µM), for the others: at the highest dose activity change, negative = inhibition, actives largely listed as inhibitors. 360,000 tested, 6.9% active;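 further: plate controls were vehicle for no effect and reference inhibitor for full effect; nearly all actives have a fitted effect of over 55% in size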
Target sequence (P08659 whole entry, looked up): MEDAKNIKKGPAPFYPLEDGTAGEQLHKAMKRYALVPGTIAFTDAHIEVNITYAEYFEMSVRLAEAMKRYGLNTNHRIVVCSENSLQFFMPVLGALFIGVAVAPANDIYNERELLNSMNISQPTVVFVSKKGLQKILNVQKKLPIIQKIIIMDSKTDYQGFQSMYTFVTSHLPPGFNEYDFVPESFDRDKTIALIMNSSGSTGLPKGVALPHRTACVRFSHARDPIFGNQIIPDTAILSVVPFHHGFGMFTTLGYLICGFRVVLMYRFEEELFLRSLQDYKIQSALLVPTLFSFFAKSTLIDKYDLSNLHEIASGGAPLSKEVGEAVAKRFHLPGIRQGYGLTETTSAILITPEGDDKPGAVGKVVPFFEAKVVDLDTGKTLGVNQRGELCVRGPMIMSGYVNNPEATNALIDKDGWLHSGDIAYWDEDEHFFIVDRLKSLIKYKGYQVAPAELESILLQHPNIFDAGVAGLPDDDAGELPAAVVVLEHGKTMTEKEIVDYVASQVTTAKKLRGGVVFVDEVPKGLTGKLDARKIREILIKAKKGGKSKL
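Purified P. pyralis luciferase (10nM final) with 10uM D-luciferin and 10uM ATP (Km levels) in 50mM Tris acetate pH 7.5, 10mM Mg acetate, 0.01% Tween-20, 0.05% BSA; qHTS 6-point titration, ~60 µM downward; luminescence read.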
Starred values were filed as active, the others as inactive; [ ] = another dose, or the depositor's remark. The call rests on the fitted dose curve; in most records, active means well fitted curve in the direction sought with a large enough effect; inconclusive means small, poorly fitted or top-dose-only effect, or another doubt; inactive means no such curve, though single readings can be large; an effect the other way counts as inactive or inconclusive. Potency means the concentration at half of the fitted maximal effect.

`c1ccc(CNc2nc(-c3cccnc3)cs2)cc1` gave SMN2 splice up -14.4%, NPC1 promoter act 17.2%, Rab9 prom act 15.3%, ELG1 genotox -8.4% and FLuc counter inconclusive.
CCCCc1nn2c(=O)cc(COC(=O)c3cccc(NC(=O)c4cccc(Cl)c4)c3)nc2s1 was read as FLuc counter 0.2%.
CCc1ccc(NC(=O)C(=O)NCC2CCCO2)cc1 (stereo not given) was read as SMN2 splice up 11.2µM*, NPC1 promoter act 3.55µM*, Rab9 prom act 1.41µM*, ELG1 genotox 17.1% and FLuc counter inconclusive.
`CCOc1ccc(/C=C/C(=O)NCc2ccccc2)cc1` gave SMN2 splice up 6.0%, NPC1 promoter act 1.9%, Rab9 prom act -2.4%, ELG1 genotox 7.5% and FLuc counter 15.1µM*.
O=C(Nc1ccncc1)Nc1cccc(Cl)c1 was read as NPC1 promoter act 15.6%, Rab9 prom act 6.1%, ELG1 genotox -5.9% and FLuc counter inconclusive.
For Cc1ccc(NC(=O)c2cc3c(s2)CCCC3)cc1S(=O)(=O)Nc1ccccc1Cl the results were SMN2 splice up -60.2%, NPC1 promoter act -6.5%, Rab9 prom act -5.4%, ELG1 genotox -8.2% and FLuc counter 16.9µM*.
For CC(C)(C)NC(=O)C[C@H]1C[C@H](C(=O)N2CCOCC2)[C@@]2(C)c3[nH]c4ccc(Cl)cc4c3CCN2C1=O the results were ELG1 genotox 0.2%.
COC(=O)c1ccc(CSc2nccn2C)cc1 was read as SMN2 splice up 11.2µM*, NPC1 promoter act 18.4%, Rab9 prom act 18.1%, ELG1 genotox 13µM* and FLuc counter inconclusive.
Cc1nnsc1C(=O)N/N=C/c1ccccc1 was read as SMN2 splice up 18.5%, NPC1 promoter act 0.8%, Rab9 prom act -1.7%, ELG1 genotox 0.8% and FLuc counter -5.8%.
For Cc1ccc(C)c(N2CCN(C(=O)c3cccn3-c3nnc(N4CCCCC4)s3)CC2)c1 the results were FLuc counter -14.3%.
Screening COc1ccc(NC(=O)N2CC[C@@]3(CCCN(C(=O)c4cccn4C)C3)C2)cc1 returned SMN2 splice up -2.1%.
COC(=O)c1cnn(-c2ccccc2)c1N was read as NPC1 promoter act 17.6%, Rab9 prom act 11.2%, ELG1 genotox 2.5% and FLuc counter -3.5%.
CC(C)N(C(=O)[C@H]1CC(CC(=O)NCC23CC4CC(CC(C4)C2)C3)C(=O)N2CCc3c([nH]c4ccccc34)[C@]12C)C(C)C (stereo not given in full) was read as ELG1 genotox -4.8%.
`CCOC(=O)Cc1csc(NC(=O)COc2ccccc2OC)n1` gave NPC1 promoter act 3.3%, Rab9 prom act 3.1%, ELG1 genotox 0.1% and FLuc counter -3.6%.
For O=C(O)c1cc(-c2ccccc2)nc2ccccc12 the results were SMN2 splice up -20.0%, NPC1 promoter act 1.2%, Rab9 prom act 0.7%, ELG1 genotox 3.3% and FLuc counter 23.9µM*.
For N#C/C(=C\c1cccs1)c1nc2ccccc2[nH]1 the results were SMN2 splice up 7.94µM*, NPC1 promoter act inconclusive, Rab9 prom act inconclusive, ELG1 genotox inconclusive and FLuc counter 6.75µM*.
O=C(/C=C\c1ccc(-c2cccc([N+](=O)[O-])c2)o1)N1CCOCC1 was read as NPC1 promoter act inconclusive, Rab9 prom act 3.55µM*, ELG1 genotox inconclusive and FLuc counter inconclusive.
O=C(N/N=C/c1ccoc1)c1cc(Br)ccc1O was read as NPC1 promoter act -0.1%, Rab9 prom act 2.6%, ELG1 genotox 9.9% and FLuc counter 3.01µM*.
For O=C(NCCc1c[nH]c2ccccc12)c1ccc2c(c1)OCO2 the results were NPC1 promoter act 1.12µM*, Rab9 prom act 1.26µM*, ELG1 genotox inconclusive and FLuc counter 6.75µM*.

High-throughput results deposited in PubChem by National Center for Advancing Translational Sciences (NCATS).
